Source: PubChem BioAssay (NCI)
This is part of a sample that, as a whole, favours compounds with a hit. Of some 79,000 tested, about 15% had one in any assay. The source made the active and inactive calls. Rule as the data show it: active = growth inhibition above about 70%; inactive = the rest.

Legend:
[1] = NCI Yeast Anticancer Drug Screen. Data for the rad52 strain (AID 147);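 also: 0% = growth of vehicle-treated control cultures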; details: S. cerevisiae rad52 mutant growth inhibition, stronger effect = higher value
Outline: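 Yeast strain carrying a DNA damage repair alteration was exposed to test compounds. Growth inhibition was measured relative to vehicle-treated controls.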

[2] = NCI Yeast Anticancer Drug Screen. Data for the wt1 strain (AID 149);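 also: 0% = growth of vehicle-treated wt1 cultures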; details: S. cerevisiae wt1 strain (SPY 50644) growth inhibition, stronger effect = higher value
Outline: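 Growth inhibition read against vehicle controls after compound exposure of the wt1 yeast strain.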

[3] = NCI Yeast Anticancer Drug Screen. Data for the rad50EPP+ strain (AID 151);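 also: 0% = growth of vehicle-treated control cultures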; details: S. cerevisiae rad50 mutant strain, stronger effect = higher value
Outline: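 Yeast strain carrying rad50 alteration (rad50EPP+) exposed to compounds; growth inhibition measured relative to vehicle-treated controls.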

[4] = NCI Yeast Anticancer Drug Screen. Data for the mgt1 strain (AID 153); details: S. cerevisiae mgt1 mutant growth inhibition, stronger effect = higher value
Outline: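 Yeast mgt1 strain (DNA repair/cell-cycle alteration panel) exposed to compounds; growth inhibition measured relative to vehicle-treated controls.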

[5] = NCI Yeast Anticancer Drug Screen. Data for the rad50 strain (AID 155);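 also: 0% = growth of vehicle-only cultures of the same strain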; details: S. cerevisiae rad50 strain growth inhibition, stronger effect = higher value
Outline: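 Readout: growth inhibition relative to vehicle-treated cultures. Compound exposure was carried out in a genetically defined yeast strain deficient in DNA damage repair.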

[6] = NCI Yeast Anticancer Drug Screen. Data for the mec2-1 strain (AID 157); details: S. cerevisiae mec2-1 strain, stronger effect = higher value
Outline: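 mec2-1 yeast strain, carrying an alteration in DNA damage repair or cell cycle control, was exposed to compounds; growth inhibition was measured relative to vehicle-treated controls.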

[7] = NCI Yeast Anticancer Drug Screen. Data for the rad14 strain (AID 159);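 also: 0% = growth of vehicle-treated control cultures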; details: S. cerevisiae rad14 strain growth inhibition, stronger effect = higher value
Outline: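 Growth inhibition vs vehicle controls; genetically altered yeast strain (DNA damage repair defect) treated with test compounds.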

[8] = NCI Yeast Anticancer Drug Screen. Data for the sgs1 mgt1 strain (AID 161);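 also: 0% = growth of cultures given vehicle only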; details: S. cerevisiae sgs1 mgt1 strain, stronger effect = higher value
Outline: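 Growth of a repair-deficient yeast mutant was monitored after compound treatment and expressed as inhibition relative to vehicle-treated cultures.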

[9] = NCI Yeast Anticancer Drug Screen. Data for the CLN2oe strain (AID 163);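 also: 0% = growth of vehicle-only control cultures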; details: S. cerevisiae CLN2oe strain, stronger effect = higher value
Outline: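 Yeast cells carrying a defined cell-cycle control alteration were exposed to test compounds. Growth inhibition was scored against vehicle-treated control cultures.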

[10] = NCI Yeast Anticancer Drug Screen. Data for the bub3 strain (AID 167); details: S. cerevisiae bub3 mutant strain, stronger effect = higher value
Outline: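 Readout: yeast growth inhibition, expressed relative to vehicle-only wells. The test organism is a mutant strain from a panel with lesions in DNA repair or checkpoint genes.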

[11] = NCI Yeast Anticancer Drug Screen. Data for the wt2 strain (AID 169);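 also: 0% = growth of vehicle-treated yeast cultures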; details: S. cerevisiae wt2 strain growth inhibition, stronger effect = higher value
Outline: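 Yeast cells were exposed to test compounds, and growth inhibition was measured relative to vehicle-treated controls.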

[12] = NCI Yeast Anticancer Drug Screen. Data for the mlh1 strain (AID 171);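 also: 0% = growth of vehicle-treated control cultures of the same strain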; details: S. cerevisiae mlh1 strain growth inhibition, stronger effect = higher value
Outline: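 Yeast carrying a defined genetic alteration in DNA damage repair or cell cycle control were exposed to test compounds. Growth inhibition was measured relative to vehicle-treated controls.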

[13] = NCI Yeast Anticancer Drug Screen. Data for the mlh1 rad18 strain (AID 175); details: S. cerevisiae mlh1 rad18 strain growth inhibition, stronger effect = higher value
Outline: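 Growth inhibition of the yeast strain was measured after compound exposure and expressed relative to vehicle-treated controls. The strain carries defined defects in DNA damage repair.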

[14] = NCI Yeast Anticancer Drug Screen. Data for the rad18 strain (AID 177); details: S. cerevisiae rad18 mutant growth inhibition, stronger effect = higher value
Outline: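 Yeast carrying a defined DNA damage repair alteration were exposed to compounds. Growth inhibition was expressed relative to vehicle-treated controls.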

[15] = NCI Yeast Anticancer Drug Screen. Data for the cln2 rad14 strain (AID 165);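 also: 0% = growth equal to vehicle treated cultures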; details: S. cerevisiae cln2 rad14 strain, stronger effect = higher value
Outline: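 Yeast carrying cln2 and rad14 alterations (cell cycle control and DNA damage repair) were exposed to compounds. Growth inhibition was measured against vehicle-treated controls.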

[16] = NCI Yeast Anticancer Drug Screen. Data for the sgs1 strain (AID 173);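 also: 0% = growth of vehicle-only control cultures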; details: S. cerevisiae sgs1 mutant, stronger effect = higher value
Outline: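 Yeast mutant strains carrying defined defects in DNA damage repair or cell cycle control were exposed to test compounds. Growth inhibition was scored against vehicle-treated controls.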

[17] = at 5.0 µM (retest, dose inferred, filed as 0.5)
[18] = at 50.0 µM (retest, dose inferred, filed as 5.0)

Measured: growth inhibition

O=CC=C(c1ccccc1)c1ccccc1
inactive: [1]; at 1.2 µM -2% | [1]; at 3.7 µM 0% | [1]; at 11.0 µM -9% | [1]; at 33.0 µM 8% | [2]; at 1.2 µM -3% | [2]; at 3.7 µM 3% | [2]; at 11.0 µM -4% | [2]; at 33.0 µM 10% | [3]; at 1.2 µM 20% | [3]; at 3.7 µM 18% | [3]; at 11.0 µM 26% | [3]; at 33.0 µM 43% | [4]; at 1.2 µM -10% | [4]; at 3.7 µM -6% | [4]; at 11.0 µM 2% | [4]; at 33.0 µM 10% | [5]; at 1.2 µM 8% | [5]; at 3.7 µM 5% | [5]; [17] 41% | [5]; at 11.0 µM 4% | [5]; at 33.0 µM 11% | [5]; at 50.0 µM 39.6% | [6]; at 1.2 µM 4% | [6]; at 3.7 µM 0% | [6]; [17] 51% | [6]; at 11.0 µM 0% | [6]; at 33.0 µM 20% | [6]; at 50.0 µM -13.3% | [7]; at 1.2 µM 7% | [7]; at 3.7 µM -2% | [7]; at 11.0 µM 3% | [7]; at 33.0 µM 10% | [8]; [17] -9% | [9]; at 1.2 µM 16% | [9]; at 3.7 µM 5% | [9]; at 11.0 µM 13% | [9]; at 33.0 µM 20% | [10]; at 1.2 µM -11% | [10]; at 3.7 µM -13% | [10]; [17] 30% | [10]; at 11.0 µM -32% | [10]; at 33.0 µM -10% | [10]; at 50.0 µM 40.6% | [11]; at 1.2 µM 4% | [11]; at 3.7 µM 9% | [11]; at 11.0 µM 6% | [11]; at 33.0 µM 22% | [12]; at 1.2 µM 5% | [12]; at 3.7 µM 10% | [12]; at 11.0 µM 16% | [12]; at 33.0 µM 19% | [13]; [17] 16% | [13]; at 50.0 µM 28.4% | [14]; at 1.2 µM 20% | [14]; at 3.7 µM 26% | [14]; at 11.0 µM 25% | [14]; at 33.0 µM 34%
active: [1]; at 100.0 µM 95% | [2]; at 100.0 µM 98% | [3]; at 100.0 µM 83% | [4]; at 100.0 µM 98% | [5]; [18] 86% | [5]; at 100.0 µM 98% | [6]; [18] 93% | [6]; at 100.0 µM 98% | [7]; at 100.0 µM 98% | [8]; [18] 97% | [8]; at 50.0 µM 80% | [9]; at 100.0 µM 98% | [10]; [18] 98% | [10]; at 100.0 µM 98% | [11]; at 100.0 µM 97% | [12]; at 100.0 µM 99% | [13]; [18] 90% | [14]; at 100.0 µM 98%

[O-][n+]1c2ccc(O)cc2nc2ccc(Br)cc21
inactive: [1]; at 1.2 µM 1% | [1]; at 3.7 µM 16% | [1]; at 11.0 µM 42% | [2]; at 1.2 µM 1% | [2]; at 3.7 µM 14% | [2]; at 11.0 µM 22% | [2]; at 33.0 µM 45% | [2]; at 100.0 µM 67% | [3]; at 1.2 µM 6% | [3]; at 3.7 µM 20% | [3]; at 11.0 µM 55% | [4]; at 1.2 µM 4% | [4]; at 3.7 µM 21% | [4]; at 11.0 µM 46% | [5]; at 1.2 µM 2% | [5]; at 3.7 µM 18% | [5]; [17] 36% | [5]; at 11.0 µM 56% | [6]; at 1.2 µM -1% | [6]; at 3.7 µM 12% | [6]; [17] 2% | [6]; at 11.0 µM 25% | [6]; at 33.0 µM 49% | [6]; at 100.0 µM 61% | [7]; at 1.2 µM 2% | [7]; at 3.7 µM 7% | [7]; at 11.0 µM 29% | [7]; at 33.0 µM 67% | [8]; [17] 30% | [8]; at 50.0 µM 65% | [15]; [17] 16% | [15]; at 50.0 µM 49% | [10]; at 1.2 µM 5% | [10]; at 3.7 µM 16% | [10]; [17] 32% | [10]; at 11.0 µM 41% | [11]; at 1.2 µM 3% | [11]; at 3.7 µM -40% | [11]; at 11.0 µM 25% | [11]; at 33.0 µM 60% | [12]; at 1.2 µM 2% | [12]; at 3.7 µM 15% | [12]; at 11.0 µM 29% | [16]; at 1.2 µM 4% | [16]; at 3.7 µM 8% | [16]; at 11.0 µM 28% | [13]; [17] 50% | [14]; at 1.2 µM 5% | [14]; at 3.7 µM 21% | [14]; at 11.0 µM 57%
active: [1]; at 33.0 µM 83% | [1]; at 100.0 µM 85% | [3]; at 33.0 µM 75% | [3]; at 100.0 µM 77% | [4]; at 33.0 µM 85% | [4]; at 100.0 µM 87% | [5]; at 33.0 µM 87% | [5]; [18] 96% | [5]; at 50.0 µM 88.5% | [5]; at 100.0 µM 87% | [6]; [18] 81% | [6]; at 50.0 µM 78.8% | [7]; at 100.0 µM 81% | [8]; [18] 86% | [15]; [18] 88% | [10]; at 33.0 µM 78% | [10]; [18] 74% | [10]; at 50.0 µM 84% | [10]; at 100.0 µM 70% | [11]; at 100.0 µM 80% | [12]; at 33.0 µM 75% | [12]; at 100.0 µM 84% | [16]; at 33.0 µM 74% | [16]; at 100.0 µM 84% | [13]; [18] 93% | [13]; at 50.0 µM 92.2% | [14]; at 33.0 µM 90% | [14]; at 100.0 µM 90%
